Laboratory results reported in PubChem BioAssay (Tox21).
Records with an inconclusive call do not appear. Where a call stands in place of a potency, no number is given. The source made the active and inactive calls. Calls come from the whole dose curve; as a rule, active = well fitted inhibition curve with a large enough effect in the signal ratio in the repeat runs (not every such curve was filed as active); inconclusive = weak or mixed curves, or effect the other way; inactive = no such curve, though single readings can be large or run the other way; the % refers to the signal ratio.

Biological target: Peroxisome proliferator-activated receptor delta (Homo sapiens) (UniProt Q03181)
Sequence (Q03181 whole entry, looked up): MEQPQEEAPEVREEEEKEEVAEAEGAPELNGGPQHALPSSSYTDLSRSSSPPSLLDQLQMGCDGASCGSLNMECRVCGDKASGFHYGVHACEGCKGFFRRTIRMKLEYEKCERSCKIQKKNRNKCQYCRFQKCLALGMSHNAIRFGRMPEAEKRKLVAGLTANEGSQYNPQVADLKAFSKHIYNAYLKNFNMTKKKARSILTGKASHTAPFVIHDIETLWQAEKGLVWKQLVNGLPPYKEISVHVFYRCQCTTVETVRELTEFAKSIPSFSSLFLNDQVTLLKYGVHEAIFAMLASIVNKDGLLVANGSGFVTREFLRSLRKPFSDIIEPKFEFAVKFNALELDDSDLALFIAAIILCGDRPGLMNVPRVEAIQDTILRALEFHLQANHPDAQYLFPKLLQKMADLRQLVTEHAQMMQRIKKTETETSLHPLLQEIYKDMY
Experiment: qHTS assay to identify small molecule antagonists of the peroxisome proliferator-activated receptor delta (PPARd) signaling pathway (AID 743215);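 note: cells stimulated with agonist L165041 at 300 nM final during compound exposure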
Conditions: HEK293H PPARd-UAS-bla, beta-lactamase FRET ratio, antagonist, 17 h; series mostly up to 62 µM
Source text: U.S. Tox21 Program National Center for Advancing Translational Sciences [NCATS] NIH Chemical Genomics Center [NCGC] U.S. Environmental Protection Agency [EPA] National Institutes of Environmental Health Sciences [NIEHS] National Toxicology Program [NTP] U.S. Food and Drug Administration [FDA] Tox21 Assay Overview: The peroxisome proliferator-activated receptors (PPARs) are lipid-activated transcription factors of the nuclear receptor superfamily with three distinct subtypes namely PPAR alpha, PPAR delta (PPARd) and PPAR gamma. All these subtypes heterodimerizes with Retinoid X receptor (RXR) and have different physiological functions. […] To identify the compounds that inhibit PPAR-delta signaling, GeneBLAzer PPAR delta UAS-bla HEK293H cell line (Invitrogen, Carlsbad, CA, USA) containing a beta-lactamase reporter gene under the control of an Upstream Activator Sequence (UAS) was used to screen the Tox21 compound library.
Tox21 Assay Protocol Summary: PPARd-bla cells were dispensed at 3000 cells/5uL/well in 1536-well black wall/clear bottom plates using a Multidrop Combi (Thermo Fisher Scientific, Waltham, MA) dispenser. After the assay plates were incubated at 37 C and 5% CO2 for 5 h, 23 nL of compounds dissolved in DMSO, positive controls or DMSO only was transferred to the assay plate by a Pintool station (Kalypsys, San Diego, CA), followed by addition of 1ul L165041 (300 nM, final concentration in the wells). The assay plates were incubated at 37 C for 17 h, and then 1 uL of LiveBLAzerTM B/G FRET substrate was added using a Bioraptr Flying Reagent Dispenser (FRD) workstation (Beckman Coulter, Indianapolis, IN, USA). The assay plates were incubated at room temperature for 2 h and fluorescence intensity was measured by an Envision plate reader (PerkinElmer, Shelton, CT).
Potency is the fitted concentration of half-maximal effect.

Compound | Potency
CC1CCC(C(C)CS)CC1S (stereo not given) | inactive
COc1ccc(N)c([N+](=O)[O-])c1 | inactive
O=NN(CCCl)C(=O)NCCCl | inactive
C=CC(=O)NC(C)C | inactive
CC(=O)NCCO | inactive
NC(=O)c1ccccc1[N+](=O)[O-] | inactive
COC(=O)Nc1nc2ccc(C(=O)C3CC3)cc2[nH]1 | inactive
CC(C)(C)S | inactive
Cc1ccc(NC(=O)N(C)C)cc1NC(=O)N(C)C | inactive
CCCOC(=O)c1c(Cl)c(Cl)c(Cl)c(Cl)c1C(=O)OCCC | inactive
COc1cc(S(=O)(=O)Nc2ccccc2)c(OC)cc1N | inactive
COc1ccc(/C=C/C(=O)c2ccc(OC)cc2OC)cc1 | 11.9 µM (active)
O=C(O)/C=C/c1ccc(O)c(O)c1 | inactive
CCc1ccc(C)cc1 | inactive
COc1cc(NS(=O)(=O)c2ccc(N)cc2)nc(C)n1 | inactive
O=C1CC[C@@H](C(=O)O)N1 | inactive
COC(=O)CC(C(C)=O)C(=O)OC (stereo not given) | inactive
O=CNNC=O | inactive
CCN(CC)CCOC(=O)C(c1ccccc1)c1ccccc1 | inactive
CC(=O)OCC(=O)[C@@]1(OC(C)=O)[C@@H](C)C[C@H]2[C@@H]3C[C@H](F)C4=CC(=O)C=C[C@]4(C)[C@@]3(F)[C@@H](O)C[C@@]21C | inactive

Compound | Potency
COC(=O)c1sccc1S(N)(=O)=O | inactive
COc1ccc2nc(S(=O)Cc3ncc(C)c(OC)c3C)[nH]c2c1 (stereo not given) | inactive
COc1ccc(C2C(=O)c3ccccc3C2=O)cc1 | inactive
C1=CCC2CC=CC2C1 (stereo not given) | inactive
Cc1c[nH]c2ccccc12 | inactive
CCCCCCCCCCCCCOC(=O)CCSCCC(=O)OCCCCCCCCCCCCC | inactive
O=C(O)CCC(=O)c1ccc(-c2ccccc2)cc1 | inactive
CC(C)(C)CCCCCCOC(=O)c1ccccc1C(=O)OCCCCCCC(C)(C)C | inactive
CC(=O)OCCC1CCCCC1 | inactive
O=C(c1ccccc1)c1ccc(O)cc1 | inactive
COc1ccc(C)cc1 | inactive
CCC(CO)(CO)[N+](=O)[O-] | inactive
Cc1ccc(N(CC2=NCCN2)c2cccc(O)c2)cc1 | inactive
CCCCCCC(CO)CCCC (stereo not given) | inactive
c1ccc2sc(SSc3nc4ccccc4s3)nc2c1 | inactive
CC(CN(CCN(CC(C)OCCO)CC(C)OCCO)CC(C)OCCO)OCCO (stereo not given) | inactive
CCCCC[C@H](O)/C=C/[C@H]1[C@H](O)CC(=O)[C@@H]1C/C=C\CCCC(=O)O | inactive
BrC(Br)C(Br)Br | inactive
N[C@@H](Cc1cc(I)c(O)c(I)c1)C(=O)O | inactive
Cc1ccc(N(CCO)CCO)cc1 | inactive
